# Source: PubChem BioAssay (NCATS)
# Inconclusive results are not listed. The source made the active and inactive calls. Unless noted, calls come from the whole dose curve; as a rule, active = well fitted curve in the direction sought with a large enough effect; inconclusive = small, poorly fitted or top-dose-only effect, or another doubt; inactive = no such curve, though single readings can be large; an effect the other way counts as inactive or inconclusive.
# Columns and labels:
# [1] = target: Catechol O-methyltransferase (Homo sapiens) (UniProt P21964); assay: Confirmatory Screen for Target Class Profiling of Small Molecule Inhibitors of Methyltransferases (AID 1745852); conditions: MTase-Glo luminescence, SAH detection, recombinant enzyme; measured here: COMT max response; stronger effect = lower value; for activity change, negative = inhibition: % is set by controls: 0 for no effect and ±100 for the full control effect
# Sequence of Catechol O-methyltransferase (Homo sapiens) (P21964 whole entry, looked up): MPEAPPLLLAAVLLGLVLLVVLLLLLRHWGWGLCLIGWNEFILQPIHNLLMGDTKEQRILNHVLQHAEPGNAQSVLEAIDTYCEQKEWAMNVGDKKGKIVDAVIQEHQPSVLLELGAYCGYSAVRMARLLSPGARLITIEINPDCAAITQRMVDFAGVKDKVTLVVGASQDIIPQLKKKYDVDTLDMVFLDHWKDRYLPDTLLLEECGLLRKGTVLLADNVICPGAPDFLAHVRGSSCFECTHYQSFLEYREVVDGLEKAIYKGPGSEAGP
# [2] = target: Guanidinoacetate N-methyltransferase (Homo sapiens) (UniProt Q14353); assay: as above; conditions: activity change, negative = inhibition: at 57.3 µM (top of the series) unless noted
# [3] = target: Nicotinamide N-methyltransferase (Homo sapiens) (UniProt P40261); assay: as above; conditions: MTase-Glo luminescence, SAH detection, recombinant enzyme; measured here: NNMT max response; stronger effect = lower value
# Sequence of Nicotinamide N-methyltransferase (Homo sapiens) (P40261 whole entry, looked up): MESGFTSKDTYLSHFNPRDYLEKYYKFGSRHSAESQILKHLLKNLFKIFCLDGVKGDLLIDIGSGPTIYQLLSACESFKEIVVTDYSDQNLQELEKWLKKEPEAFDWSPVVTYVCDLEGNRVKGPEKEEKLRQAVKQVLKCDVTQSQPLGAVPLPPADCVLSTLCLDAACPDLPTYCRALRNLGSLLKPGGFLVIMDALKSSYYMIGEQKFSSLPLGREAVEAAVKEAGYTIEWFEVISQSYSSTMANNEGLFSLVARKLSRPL
# [4] = target: Phenylethanolamine N-methyltransferase (Homo sapiens) (UniProt P11086); assay: as above; conditions: MTase-Glo luminescence, SAH detection, recombinant enzyme; measured here: PNMT max response; stronger effect = lower value
# Sequence of Phenylethanolamine N-methyltransferase (Homo sapiens) (P11086 whole entry, looked up): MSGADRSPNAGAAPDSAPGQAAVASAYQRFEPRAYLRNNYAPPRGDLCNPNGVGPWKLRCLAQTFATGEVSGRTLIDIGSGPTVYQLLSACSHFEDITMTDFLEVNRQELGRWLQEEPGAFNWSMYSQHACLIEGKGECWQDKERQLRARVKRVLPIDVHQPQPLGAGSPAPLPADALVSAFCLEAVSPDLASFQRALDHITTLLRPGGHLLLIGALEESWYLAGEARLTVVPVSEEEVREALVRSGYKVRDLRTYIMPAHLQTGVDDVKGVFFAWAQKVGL
# [5] = target: Cytochrome P450 1A2 (Homo sapiens) (UniProt P05177); assay: p450-cyp1a2 (AID 410; calls by dose curve;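 note: -100% = full effect of reference inhibitor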)
# Outline: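 O-Demethylation of luciferin 6' methyl ether by human CYP1A2 is monitored as luciferase luminescence. Substrate sits at Km (100uM); enzyme is 20nM. Values are scaled to 57 uM furafylline as maximal inhibition.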
# [6] = NFAT Signaling Pathway (AID 444; active = well fitted curve in either direction with a large enough effect, not every such curve was filed as active;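 note: carbachol stimulus at about its EC50 of 1 µM final; % is set by controls: 0 for no effect and ±100 for the full control effect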); conditions: Jurkat NFAT-bla M1, carbachol, beta-lactamase ratio, 5 h; at 7.69 µM (top of the series) unless noted
# Outline: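 Jurkat cells carrying an NFAT-driven β-lactamase reporter and co-transfected muscarinic M1 receptor were treated with compound plus carbachol (1 uM final, an EC50 level) for 5 h at 37 °C. CCF4 loading followed for 1 h at RT; 460/530 nm ratio gave %activity.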
# [7] = target: Glucocorticoid receptor (Homo sapiens) (UniProt P04150); assay: GR-EFC Redistribution (AID 451; calls by dose curve; note: potency is the fitted concentration of half-maximal effect); conditions: CHO-K1 GR-EFC translocation, beta-gal luminescence, 2 h
# Outline: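 CHO-K1 cells stably expressing nuclear-localized β-gal enzyme acceptor and GR fused C-terminally to the enzyme donor fragment; ligand-driven nuclear translocation restores β-gal by complementation. Compounds titrated up to 46 uM final, 2 h at 37 °C; luminescence read.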
# [8] = target: Mitogen-activated protein kinase 10 (Mus musculus) (UniProt Q61831); assay: JNK3 AlphaScreen Assay (AID 530; active = well fitted curve in either direction with a large enough effect, not every such curve was filed as active;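 note: kinase came from lysate of stimulated human HepG2 cells; signal reports phosphorylation of biotinylated GST-cJun 1-79 at Ser73 with 10 µM ATP; % is set by controls: 0 for no effect and ±100 for the full control effect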)
# Outline: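 Phosphorylation of biotinylated GST-cJun(1-79) at Ser73 is measured by AlphaScreen proximity luminescence. Enzyme is JNK3 in HepG2 lysates activated with interleukin-1beta and tumor necrosis factor alpha; ATP is 10 uM final.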
# [9] = target: 3',5'-cyclic-AMP phosphodiesterase 4B (Homo sapiens) (UniProt Q07343); assay: qHTS Assay for Inhibitors of PDE-IV (AID 607; active = well fitted activation curve with a large enough effect in the main read-out, with a control signal flat, not every such curve was filed as active; note: % of control where 0% means no effect)
# Outline: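 HEK293 ACTOne cells with CNG channel (1000/well), endogenous PDE4; membrane potential dye, compounds up to 22.9 uM final. Fluorescence Ex 535/Em 590; RO 20-1724 (100 uM final) as reference.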
# [10] = target: Guanine nucleotide-binding protein G(i) subunit alpha-1 (Homo sapiens) (UniProt P63096); assay: qHTS Assay for Inhibitors of RGS12 GoLoco Motif Activity (Green Fluorophore) (AID 879);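 note: 0% = labeled peptide with Gαi1 and full inhibition = labeled peptide alone without protein; negative values mean loss of peptide binding seen as reduced polarization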
# Sequence of Guanine nucleotide-binding protein G(i) subunit alpha-1 (Homo sapiens) (P63096 whole entry, looked up): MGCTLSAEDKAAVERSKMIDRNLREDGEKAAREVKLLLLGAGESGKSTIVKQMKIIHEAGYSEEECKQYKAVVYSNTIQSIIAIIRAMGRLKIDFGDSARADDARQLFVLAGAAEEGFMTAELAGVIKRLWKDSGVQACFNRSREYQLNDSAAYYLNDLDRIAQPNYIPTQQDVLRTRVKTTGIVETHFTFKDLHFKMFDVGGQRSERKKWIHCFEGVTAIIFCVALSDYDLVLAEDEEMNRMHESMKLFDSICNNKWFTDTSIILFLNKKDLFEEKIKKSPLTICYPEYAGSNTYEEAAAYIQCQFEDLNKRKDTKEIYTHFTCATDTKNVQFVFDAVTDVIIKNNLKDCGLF
# Outline: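 A drop in FITC polarization marked displacement of the FITC-tagged RGS12 GoLoco peptide (10 nM) from Gαi1 (50 nM). Compounds were incubated 10 min at room temperature in Tris pH 7.5 buffer containing 150 mM NaCl, 0.1 mM GDP and 0.05% NP40; unlabeled peptide titration served as control.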
# [11] = target: Cytochrome P450 3A4 (Homo sapiens) (UniProt P08684); assay: qHTS Assay for Activators of Cytochrome P450 3A4 (AID 885); note: nearly all actives have a fitted effect of over 65% in size
# Outline: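 Human CYP3A4 dealkylates Luciferin-PPXE to luciferin, which luciferase detection converts to light. Substrate was at its KM (25uM), buffer 200mM KPO4, reaction 60 min at RT.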
# [12] = target: Cytochrome P450 2D6 (Homo sapiens) (UniProt P10635); assay: qHTS Assay for Inhibitors and Substrates of Cytochrome P450 2D6 (AID 891); note: potency is the fitted concentration of half-maximal effect; nearly all actives have a fitted effect of over 60% in size
# Outline: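 Luminescent read-out of luciferin formed by 5 nM human CYP2D6 demethylating 30 uM Luciferin-ME EGE (Km level) over 60 min at room temperature after NADPH regeneration addition. Data normalized to full inhibition by 1.43 uM quinidine.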
# [13] = qHTS Assay for Identification of Small Molecule Antagonists for Thrombopoietin (TPO) Signaling Pathway (AID 918); conditions: TPO-dependent cell signaling reporter, antagonist mode; note: potency is the fitted concentration of half-maximal effect; nearly all actives have a fitted effect of over 60% in size
# Outline: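 Inhibitors of TPO signaling are sought by stimulating IL-3-starved murine Ba/F3 cells (human TPO receptor, Glycoprotein IIb-driven luciferase) with TPO at its EC50 of 26 pM alongside compound. After 24 hrs at 37 C, reporter luminescence is measured.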
# [14] = target: Muscarinic acetylcholine receptor M1 (Rattus norvegicus) (UniProt P08482); assay: qHTS Assay for Antagonists of Acetylcholine Muscarinic M1 Receptor: Measurement of IP-One Response (AID 944); note: potency is the fitted concentration of half-maximal effect; nearly all actives have a fitted effect of over 75% in size
# Outline: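 Antagonist mode with rat M1 receptor transfected into CHO cells. Compound is added first for 10 min, carbachol at its EC80 follows for 30 min, and lysis reagents then allow TR-FRET detection of accumulated IP1.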
# [15] = target: Pyruvate kinase (Leishmania mexicana) (UniProt Q27686); assay: qHTS Validation Assay for Inhibitors of Leishmania Mexicana Pyruvate Kinase (AID 945);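 note: 0% = DMSO only neutral control wells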
# Sequence of Pyruvate kinase (Leishmania mexicana) (Q27686 2-499 E452W): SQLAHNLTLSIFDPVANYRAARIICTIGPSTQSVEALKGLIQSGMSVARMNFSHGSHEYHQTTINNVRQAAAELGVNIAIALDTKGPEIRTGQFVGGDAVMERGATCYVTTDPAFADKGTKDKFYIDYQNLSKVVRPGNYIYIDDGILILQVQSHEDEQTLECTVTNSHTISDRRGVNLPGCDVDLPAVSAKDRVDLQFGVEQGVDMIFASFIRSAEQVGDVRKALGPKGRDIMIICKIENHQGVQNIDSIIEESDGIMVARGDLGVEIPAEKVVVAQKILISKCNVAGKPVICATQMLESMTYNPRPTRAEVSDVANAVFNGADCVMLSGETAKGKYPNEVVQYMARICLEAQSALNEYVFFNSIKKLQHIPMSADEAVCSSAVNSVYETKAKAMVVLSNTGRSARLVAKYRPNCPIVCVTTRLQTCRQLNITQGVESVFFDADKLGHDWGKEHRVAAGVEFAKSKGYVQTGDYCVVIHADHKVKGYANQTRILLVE
# Outline: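 Luminescent ATP detection (PKLight) after a 1 h room-temperature reaction of 0.2 nM LmPYK E451W mutant with 0.5 mM PEP and 0.1 mM ADP at pH 7.2. Activity is normalized to DMSO-only control wells.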
# [16] = target: Pyruvate kinase PKM (Homo sapiens) (UniProt P14618); assay: qHTS Assay for Activators of Human Muscle Pyruvate Kinase (AID 954; active = well fitted curve in the direction sought with a large enough effect, not every such curve was filed as active;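 note: 0% = uninhibited enzyme and -100% = no enzyme or full thiadiazolimine inhibition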)
# Sequence of Pyruvate kinase PKM (Homo sapiens) (P14618 whole entry, looked up): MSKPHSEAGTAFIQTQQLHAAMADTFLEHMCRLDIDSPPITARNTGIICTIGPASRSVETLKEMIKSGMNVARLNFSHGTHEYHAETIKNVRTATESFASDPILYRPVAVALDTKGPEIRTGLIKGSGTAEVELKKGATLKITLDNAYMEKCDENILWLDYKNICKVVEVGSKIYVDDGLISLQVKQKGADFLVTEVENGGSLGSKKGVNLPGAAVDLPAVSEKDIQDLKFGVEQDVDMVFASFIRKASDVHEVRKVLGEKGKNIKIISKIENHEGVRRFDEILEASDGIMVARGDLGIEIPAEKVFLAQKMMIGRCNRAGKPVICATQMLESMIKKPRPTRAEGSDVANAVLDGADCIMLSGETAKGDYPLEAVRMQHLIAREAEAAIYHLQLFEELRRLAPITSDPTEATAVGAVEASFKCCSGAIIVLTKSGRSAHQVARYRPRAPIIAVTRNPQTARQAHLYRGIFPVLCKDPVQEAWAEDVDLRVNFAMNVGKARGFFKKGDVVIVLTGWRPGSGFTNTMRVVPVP
# Outline: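 Compound pinned into substrate mix (0.5 mM PEP, 0.1 mM ADP), then 0.1 nM PKM2 added; 1 h, RT. Stop/detection luciferase reagent added, luminescence read. Normalized to no-inhibition and no-enzyme or reference-inhibitor controls.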
# [17] = target: Alpha-galactosidase A (Homo sapiens) (UniProt P06280); assay: Counterscreen for Glucocerebrosidase Inhibitors: qHTS Assay for Human alpha-Galactosidase at pH 4.5 (AID 992); note: 0% is about no effect
# Sequence of Alpha-galactosidase A (Homo sapiens) (P06280 whole entry, looked up): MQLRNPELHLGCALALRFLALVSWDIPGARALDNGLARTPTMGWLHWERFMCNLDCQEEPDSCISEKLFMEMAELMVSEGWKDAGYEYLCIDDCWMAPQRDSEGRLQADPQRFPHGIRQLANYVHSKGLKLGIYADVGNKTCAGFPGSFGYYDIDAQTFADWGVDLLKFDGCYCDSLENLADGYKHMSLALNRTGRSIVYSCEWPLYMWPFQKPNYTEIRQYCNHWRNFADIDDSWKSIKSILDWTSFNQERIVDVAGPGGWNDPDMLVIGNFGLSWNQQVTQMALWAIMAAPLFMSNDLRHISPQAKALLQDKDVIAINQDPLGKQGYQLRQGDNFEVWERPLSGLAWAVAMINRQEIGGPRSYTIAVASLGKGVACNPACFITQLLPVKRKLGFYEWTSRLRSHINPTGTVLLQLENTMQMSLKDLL
# Outline: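 Steps: enzyme (2 nM final), then compound across 0.7 nM to 77 uM, then 80 uM fluorogenic galactopyranoside substrate; incubate 20 min at room temperature; quench at pH 10; measure fluorescence at 365/440 nm.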
# [18] = target: alpha-glucosidase (Oryza sativa, rice) (UniProt Q653V4); assay: Counterscreen for Glucocerebrosidase Inhibitors: qHTS Assay for Rice alpha-Glucosidase at pH 5.0 (AID 997);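 note: 0% = full activity with enzyme and -100% = basal without enzyme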
# Outline: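 Endpoint fluorogenic assay at pH 5.0: compounds (0.7 nM to 77 uM) titrated against 4 nM rice enzyme and 400 uM 4-MU-alpha-glucoside for 20 min at room temperature; NaOH/glycine stop, read ex 365/em 440 nm, Hill-fitted AC50.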
# [19] = target: DNA repair nuclease/redox regulator APEX1 (Homo sapiens) (UniProt P27695); assay: qHTS Validation Assay for Inhibitors of the Human Apurinic/apyrimidinic Endonuclease 1 (APE1) (AID 1705; note: potency is the fitted concentration of half-maximal effect)
# Sequence of DNA repair nuclease/redox regulator APEX1 (Homo sapiens) (P27695 whole entry, looked up): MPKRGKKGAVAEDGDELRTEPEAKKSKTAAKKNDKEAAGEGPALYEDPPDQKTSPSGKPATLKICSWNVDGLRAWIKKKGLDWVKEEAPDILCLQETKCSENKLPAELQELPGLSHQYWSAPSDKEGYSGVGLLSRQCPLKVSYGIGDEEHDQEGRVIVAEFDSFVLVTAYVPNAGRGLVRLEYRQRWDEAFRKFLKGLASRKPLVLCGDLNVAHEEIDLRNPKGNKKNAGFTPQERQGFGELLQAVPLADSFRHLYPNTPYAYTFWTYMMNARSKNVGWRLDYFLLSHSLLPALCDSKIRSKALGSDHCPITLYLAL
# Outline: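 Activity read as rising fluorescence (598 nm emission, 525 nm excitation) from incision of a TAMRA/BHQ-2 duplex carrying a THF abasic site (50 nM). Compound and enzyme sat 15 min at RT before substrate start; signal change between first and third 60-s reads.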
# [20] = Counterscreen for APE1 Inhibitors: Fluorescent Dye Displacement Validation Assay (AID 1707);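 note: plate controls were ThO with dsDNA and no compound for no effect and ThO without dsDNA for full effect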
# Outline: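 Reaction mixture of 250 nM Thiazole Orange and 50 nM double-stranded abasic-site DNA was dispensed, compounds were pin-transferred, and fluorescence was read at endpoint (480 nm ex, 540 nm em). Reduced fluorescence indicated dye displacement by DNA binding.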
# [21] = target: Endonuclease 4 (Escherichia coli (strain K12)) (UniProt P0A6C1); assay: Counterscreen for APE1 Inhibitors: qHTS Validation Assay for Inhibitors of Endonuclease IV (AID 1708); note: potency is the fitted concentration of half-maximal effect
# Outline: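 Enzyme (2 nM) + compound, 15 min RT; add 50 nM TAMRA/BHQ-2 THF-site dsDNA; kinetic read ex525/em598, 3 reads/60 s; activity = read 3 − read 1. Buffer Tris pH 7.5, 50 mM NaCl, 2 mM MgCl2, DTT, Tween-20.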
# [22] = qHTS for differential inhibitors of proliferation of Plasmodium falciparum line 7G8 (AID 1815);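 note: potency is the fitted concentration of half-maximal effect; parasite growth measured after three days of incubation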
# [23] = qHTS for differential inhibitors of proliferation of Plasmodium falciparum line GB4 (AID 1816); conditions: Potency: Plasmodium falciparum GB4 proliferation inhibition;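 note: potency is the fitted concentration of half-maximal effect; parasite growth measured after 72 h incubation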
# [24] = qHTS for differential inhibitors of proliferation of Plasmodium falciparum line 3D7 (AID 1876); note: potency is the fitted concentration of half-maximal effect
# [25] = qHTS for differential inhibitors of proliferation of Plasmodium falciparum line D10 (AID 1877);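 note: potency is the fitted concentration of half-maximal effect; parasites grown with compound for 72 h before DNA staining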
# [26] = qHTS for differential inhibitors of proliferation of Plasmodium falciparum line Dd2 (AID 1882); conditions: Potency: Plasmodium falciparum Dd2 proliferation inhibition; note: potency is the fitted concentration of half-maximal effect; nearly all actives have a fitted effect of over 65% in size
# Outline: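 SYBR Green DNA fluorescence (ex 485, em 535 nm) after overnight lysis quantifies parasite growth; compound exposure lasted 72 h at 37 C on infected red cells at 2.5% hematocrit, 0.3% parasitemia (final). Artemisinin 0.29 uM and vehicle wells define normalization.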
# [27] = qHTS for differential inhibitors of proliferation of Plasmodium falciparum line W2 (AID 1883); conditions: Potency: Plasmodium falciparum W2 proliferation inhibition;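 note: potency is the fitted concentration of half-maximal effect; parasites grown with compound for 72 h before lysis and staining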
# [28] = qHTS for differential inhibitors of proliferation of Plasmodium falciparum line HB3 (AID 1886); conditions: Potency: Plasmodium falciparum HB3 proliferation inhibition;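 note: potency is the fitted concentration of half-maximal effect; parasites grown with compound for 72 h before SYBR Green readout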
# [29] = Quantitative high throughput screen for delayed death inhibitors of the malarial parasite plastid, 48 hour incubation (AID 488752); note: potency is the fitted concentration of half-maximal effect; nearly all actives have a fitted effect of over 65% in size
# Outline: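 First, compound was pinned into RPMI 1640 medium containing 0.5% Albumax. Next, reporter-parasite-infected erythrocytes were added to 2% hematocrit and 0.1% parasitemia. After 48 h at 37 C under 5% CO2, luciferase detection reagent was added and luminescence read.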
# [30] = target: M-phase phosphoprotein 8 (Homo sapiens) (UniProt Q99549); assay: qHTS Validation Assay for Inhibitors for MPP8 Chromodomain Interactions with Methylated Histone Tails (AID 488949); note: potency is the fitted concentration of half-maximal effect; nearly all actives have a fitted effect of over 55% in size
# Sequence of M-phase phosphoprotein 8 (Homo sapiens) (Q99549 whole entry, looked up): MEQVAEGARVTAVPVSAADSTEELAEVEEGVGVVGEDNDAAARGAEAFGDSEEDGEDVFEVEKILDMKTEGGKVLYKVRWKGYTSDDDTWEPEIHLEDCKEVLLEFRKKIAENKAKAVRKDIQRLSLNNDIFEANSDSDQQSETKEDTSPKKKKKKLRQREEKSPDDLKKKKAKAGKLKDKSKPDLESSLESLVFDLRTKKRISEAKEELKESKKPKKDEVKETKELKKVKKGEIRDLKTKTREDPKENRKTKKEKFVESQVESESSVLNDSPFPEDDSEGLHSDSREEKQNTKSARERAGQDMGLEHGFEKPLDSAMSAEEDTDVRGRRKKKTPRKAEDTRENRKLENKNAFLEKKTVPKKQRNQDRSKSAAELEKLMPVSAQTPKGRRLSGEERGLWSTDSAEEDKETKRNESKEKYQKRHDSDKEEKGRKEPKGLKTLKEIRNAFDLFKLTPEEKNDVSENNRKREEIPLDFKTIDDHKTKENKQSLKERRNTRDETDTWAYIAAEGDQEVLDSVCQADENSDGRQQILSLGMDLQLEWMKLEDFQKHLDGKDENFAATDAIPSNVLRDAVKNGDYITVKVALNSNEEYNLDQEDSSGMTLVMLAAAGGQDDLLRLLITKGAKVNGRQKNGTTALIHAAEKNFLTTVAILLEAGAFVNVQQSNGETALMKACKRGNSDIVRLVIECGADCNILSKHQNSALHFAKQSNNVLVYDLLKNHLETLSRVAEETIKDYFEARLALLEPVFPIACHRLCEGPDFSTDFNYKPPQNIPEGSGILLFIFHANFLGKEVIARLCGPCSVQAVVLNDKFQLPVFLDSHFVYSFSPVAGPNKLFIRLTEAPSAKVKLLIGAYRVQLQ
# Outline: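 AlphaScreen proximity signal from streptavidin donor and Ni-chelate acceptor beads (10 ug/mL each) reported binding of MPP8 to trimethyl-K9 H3(1-18) peptide, both at 50 nM. The complex formed 30 min before a 30 min compound exposure at room temperature, in PBS pH 7.4.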
# [31] = target: Transient receptor potential cation channel subfamily V member 1 (Homo sapiens) (UniProt Q8NER1); assay: HTS Assay for Compounds that Act as Enhancers of the Vanilloid Receptor 1 (AID 488979); note: 0% is about no effect
# Outline: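 TRPV1-expressing cells loaded with Fluo-8 calcium dye; compounds added and calcium influx read kinetically for 3 min (agonist phase), then capsaicin at EC20 added and read 2 min more for enhancement. Fluorescence ex 480/em 520 nm.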
# [32] = target: Thyrotropin receptor (Homo sapiens) (UniProt P16473); assay: qHTS Assay for Antagonists of the Thyroid Stimulating Hormone Receptor (AID 488980); note: 0% is about no effect
# Sequence of Thyrotropin receptor (Homo sapiens) (P16473 whole entry, looked up): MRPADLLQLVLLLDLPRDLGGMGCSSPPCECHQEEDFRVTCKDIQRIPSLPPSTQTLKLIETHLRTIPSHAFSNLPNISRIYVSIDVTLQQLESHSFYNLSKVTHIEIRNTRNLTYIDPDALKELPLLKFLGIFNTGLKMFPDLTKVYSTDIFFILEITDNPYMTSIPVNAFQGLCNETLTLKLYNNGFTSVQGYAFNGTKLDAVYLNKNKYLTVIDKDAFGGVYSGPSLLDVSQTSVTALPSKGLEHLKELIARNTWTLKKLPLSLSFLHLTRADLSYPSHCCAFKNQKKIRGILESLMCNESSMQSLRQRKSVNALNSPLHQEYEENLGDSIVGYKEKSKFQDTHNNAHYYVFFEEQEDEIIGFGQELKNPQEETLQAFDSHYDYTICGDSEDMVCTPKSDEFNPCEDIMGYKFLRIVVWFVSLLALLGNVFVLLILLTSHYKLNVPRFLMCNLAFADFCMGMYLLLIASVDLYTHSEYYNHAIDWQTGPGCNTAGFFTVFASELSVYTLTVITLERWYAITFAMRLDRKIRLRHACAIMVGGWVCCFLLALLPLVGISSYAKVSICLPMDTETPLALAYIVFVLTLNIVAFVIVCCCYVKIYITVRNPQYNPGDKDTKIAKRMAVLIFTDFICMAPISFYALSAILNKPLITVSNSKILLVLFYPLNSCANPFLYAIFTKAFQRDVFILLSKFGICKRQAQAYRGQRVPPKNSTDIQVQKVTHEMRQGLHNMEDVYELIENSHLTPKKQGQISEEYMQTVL
# Outline: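 Inhibition of cAMP raised by EC80 TSH (4 nM final) was read by HTRF, with lysate cAMP competing against cAMP-d2 for cryptate antibody after 30 min at room temperature. The cells were transfected HEK293 held in phosphodiesterase inhibitor RO 20-1724 at 70 uM.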
# [33] = target: Thyrotropin-releasing hormone receptor (Homo sapiens) (UniProt P34981); assay: qHTS for Small Molecule Agonists and Allosteric Enhancers of Human TRH Receptor: Validation Screen for Agonists (AID 493127;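 active = calcium activation more than 3 SD above the typical response in the agonist read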;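 note: intracellular calcium rise by fluo-8 fluorescence before TRH EC20 addition; 0% is about no effect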); conditions: TRH receptor agonist cell assay; at 2 µM; stronger effect = higher value
# Outline: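 Compounds are added by online pintool to dye-loaded TRHR cells while fluorescence is recorded every second. A rise in calcium signal during the agonist read marks activation; a later 10 nM TRH addition (EC20) serves the separate enhancer mode.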
# [34] = target: Galactokinase (Homo sapiens) (UniProt P51570); assay: qHTS Validation Assay for Inhibitors of Human Galactokinase (GALK) (AID 493189); note: 0% is about no effect
# Sequence of Galactokinase (Homo sapiens) (P51570 whole entry, looked up): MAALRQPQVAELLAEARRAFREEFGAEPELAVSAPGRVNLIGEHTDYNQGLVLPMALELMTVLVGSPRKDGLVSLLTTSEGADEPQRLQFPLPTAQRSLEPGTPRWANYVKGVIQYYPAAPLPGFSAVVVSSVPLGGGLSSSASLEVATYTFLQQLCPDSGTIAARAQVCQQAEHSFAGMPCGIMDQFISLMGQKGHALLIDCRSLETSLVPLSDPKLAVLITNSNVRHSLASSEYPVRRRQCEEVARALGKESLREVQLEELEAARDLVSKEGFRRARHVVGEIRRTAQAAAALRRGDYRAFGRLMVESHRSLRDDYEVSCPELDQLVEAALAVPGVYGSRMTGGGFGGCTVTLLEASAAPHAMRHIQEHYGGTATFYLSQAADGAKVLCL
# Outline: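 Inhibition was measured as remaining ATP, detected by luciferase luminescence after a 1 h room-temperature reaction. Final conditions: 5 nM GALK, 100 uM galactose, 35 uM ATP, pH 8.0 HEPES buffer.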
smiles,measurement,setting,value
Cn1c(=O)n(C)c2cc(S(=O)(=O)Nc3ccc(-c4nnc(-c5ccccc5)o4)c(Cl)c3)ccc21,activity,[1],-28.6%
same,"activity change, negative = inhibition",[2],-7.85%
same,activity,[3],-40.4%
same,activity,[4],-17.1%
CC(C)Cn1c(=O)c2ccccc2n2c(CCC(=O)N3CCN(c4ccccc4F)CC3)nnc12,activity,[1],2.07%
same,"activity change, negative = inhibition",[2],0%
same,activity,[3],-58.2%
same,activity,[4],-8.56%
Cc1cc(N)c2ccccc2[n+]1CCCCCCCCCCCCCC[n+]1c(C)cc(N)c2ccccc21,Potency,[5],inactive
same,"activity change, negative = inhibition",[6],-82.1% [at 38 µM] (active)
same,Potency,[7],> 46000 nM (inactive)
same,Potency,[8],inactive
same,Potency,[9],inactive
same,Potency,[10],inactive
same,outcome,[11],inactive
same,Potency,[12],7940 nM (active)
same,Potency,[13],2510 nM (active)
same,Potency,[14],3980 nM (active)
same,outcome,[15],inactive
same,outcome,[16],inactive
same,outcome,[17],inactive
same,outcome,[18],inactive
same,Potency,[19],28200 nM (active)
same,outcome,[20],inactive
same,Potency,[21],28200 nM (active)
same,Potency,[22],316 nM (active)
same,Potency,[23],316 nM (active)
same,Potency,[24],126 nM (active)
same,Potency,[25],316 nM (active)
same,Potency,[26],355 nM (active)
same,Potency,[27],141 nM (active)
same,Potency,[28],316 nM (active)
same,Potency,[29],1470 nM (active)
same,Potency,[30],39800 nM (active)
same,outcome,[31],inactive
same,outcome,[32],inactive
same,activation,[33],-0.125% (inactive)
same,outcome,[34],inactive
